Results filed as inconclusive are left out. Active and inactive are the calls of the source. Unless noted, calls follow the shape of the full dose curve.
Columns and labels:
[1] = Nuclear factor erythroid 2-related factor 2/antioxidant responsive element (Nrf2/ARE) small molecule agonists: luciferase reporter gene qHTS assay in human keratinocytes (AID 1919969); also: nearly all actives have a fitted effect of over 35% in size; also: potency is read from the fitted curve at half-maximal effect
[2] = target: Gonadotropin-releasing hormone receptor (Homo sapiens) (UniProt P30968); assay: Human gonadotropin-releasing hormone receptor (GnRHR) small molecule agonists, calcium flux assay in GnRHR-HEK293 cells (AID 1920063); also: nearly all actives have a fitted effect of over 35% in size; also: potency is read from the fitted curve at half-maximal effect
Procedure, shortened: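 Stable human GnRHR HEK293 line. 18 h plating, then calcium dye for 1 h at 37 C. Agonist-mode compound addition from DMSO stocks; fluorescence monitored 3 min.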

[3] = target: KiSS-1 receptor (Homo sapiens) (UniProt Q969F8); assay: Human kisspeptin (KISS1R) small molecule agonists, calcium flux assay in KISS1R-HEK293 cells (AID 1920064; active = well fitted activation curve with a large enough effect in the repeat runs)
Procedure, shortened: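 After overnight (18 h) culture at 37 C/5% CO2, human KISS1R-HEK293 cells received calcium dye for 1 h, then test compound; emission at 540 nm (excitation 480 nm) was tracked for 3 min.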

[4] = G protein-coupled receptor (GPCR) small molecule agonists, calcium flux assay: HEK293 wild type cell line counter screen (AID 1920065)
Procedure, shortened: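 Following 18 h incubation at 37 C/5% CO2, plates got calcium dye for 1 h; compounds, ATP or DMSO were then pinned in and fluorescence followed kinetically (480/540 nm).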

[5] = p53 small molecule agonists, cell-based qHTS assay with human liver microsomes (AID 1963577)
Procedure, shortened: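 Cells carrying a p53-responsive bla reporter were rested 5 h (37 C, 5% CO2) before compound transfer. Human liver microsomes plus NADPH, 0.5 mg/mL final apiece, supplied metabolism during the 16 h 37 C exposure.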

[6] = p53 small molecule agonists, cell-based qHTS assay with rat liver microsomes (AID 1963578)
Procedure, shortened: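 Fluorescence from a beta-lactamase reporter under a p53 response element was measured after cells had been incubated 16 h at 37 C with test compound and rat liver microsomes plus NADPH (0.5 mg/mL final each).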

[7] = p53 small molecule agonists, cell-based qHTS assay with rat liver microsomes: qHTS cell viability counter screen (AID 1963580); also: nearly all actives have a fitted effect of over 45% in size; also: potency is read from the fitted curve at half-maximal effect
Procedure, shortened: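 Cytotoxicity counter screen: intracellular ATP read by CellTiter-Glo luminescence in the p53 reporter wells. HCT-116 p53RE-bla cells were treated for 16 h at 37 C alongside rat liver microsomes and NADPH, each 0.5 mg/mL final.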

[8] = p53 small molecule agonists, cell-based qHTS assay (AID 1963582; active = well fitted activation curve with a large enough effect in the signal ratio in the repeat runs, not every such curve was filed as active; the % refers to the signal ratio)
Procedure, shortened: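 Measured: fluorescence from cleaved LiveBLAzer substrate. System: p53RE-bla cells, 16 h compound treatment at 37 C, 2 h substrate step at room temperature.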

[9] = target: 5-hydroxytryptamine receptor 2A (Homo sapiens) (UniProt P28223); assay: 5-hydroxytryptamine receptor 2A (HTR2A) small molecule antagonists, cell-based qHTS assay (AID 1963586); also: nearly all actives have a fitted effect of over 45% in size
Procedure, shortened: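 CHO cells stably expressing human HTR2A were plated for 18 h at 37 C, then loaded with calcium dye for 1 h. Compounds were preincubated 5 min at room temperature before DOI (4 nM solution) was added. Kinetic fluorescence was read for 3 min.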

[10] = target: 5-hydroxytryptamine receptor 2A (Homo sapiens) (UniProt P28223); assay: 5-hydroxytryptamine receptor 2A (HTR2A) small molecule agonists, cell-based qHTS assay (AID 1963587); also: nearly all actives have a fitted effect of over 30% in size
Procedure, shortened: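 Kinetic calcium-flux fluorescence (2 min, 1 sec intervals) after compound addition in agonist mode. HTR2A-CHO cells were cultured 18 h, then dye-loaded 1 h at 37 C.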

[11] = target: Muscarinic acetylcholine receptor M1 (Homo sapiens) (UniProt P11229); assay: Cholinergic receptor muscarinic 1 (CHRM1) small molecule antagonists, cell-based qHTS assay (AID 1963588); also: nearly all actives have a fitted effect of over 40% in size; also: potency is read from the fitted curve at half-maximal effect
Procedure, shortened: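 Compounds were tested at 15 concentrations in three independent runs. Dye-loaded CHRM1-CHO cells were exposed 5 min at room temperature before stimulation by acetylcholine added at 50nM. Intracellular calcium was read kinetically on FDSS for 3 min.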

[12] = target: Muscarinic acetylcholine receptor M1 (Homo sapiens) (UniProt P11229); assay: Cholinergic receptor muscarinic 1 (CHRM1) small molecule agonists, cell-based qHTS assay (AID 1963589); also: nearly all actives have a fitted effect of over 35% in size
Procedure, shortened: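 Kinetic fluorescence (1 s intervals) of calcium-sensitive dye in human M1 CHO cells after compound addition; cells pre-incubated 18 h at 37 C/5% CO2 and dye-loaded 1 h.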

[13] = cAMP Responsive Elements (CRE) small molecule agonists, cell-based qHTS assay (AID 1963590)
Procedure, shortened: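 Test agents in DMSO were incubated 3 h at 37 C/5% CO2 with CRE-bla HEK 293T cells seeded 18 h earlier; LiveBLAzer B/G FRET substrate was added and read after 2 h at room temperature.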

[14] = cAMP Responsive Elements (CRE) small molecule antagonists, cell-based qHTS assay (AID 1963591; active = well fitted inhibition curve with a large enough effect in the signal ratio in the repeat runs, not every such curve was filed as active; the % refers to the signal ratio)
Procedure, shortened: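 Reporter line CRE-bla HEK 293T in dialyzed-FBS DMEM; cells preincubated 18 h, treated 3 h with compound plus NKH477 (0.25 uM final); LiveBLAzer FRET, 2 h RT.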

[15] = target: D(2) dopamine receptor (Homo sapiens) (UniProt P14416); assay: Dopamine D2 receptor (DRD2) small molecule agonists, cell-based qHTS assay (AID 1963594); also: nearly all actives have a fitted effect of over 35% in size; also: potency is read from the fitted curve at half-maximal effect
Procedure, shortened: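 cAMP accumulation in DRD2-HEK293 cells measured by HTRF after 1 h detection; compounds added 10 min before NKH477 (200nM […]) forskolin-analogue stimulation, 30 min at room temperature, with Ro20-1724 present at 0.1 mM final.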

[16] = target: D(2) dopamine receptor (Homo sapiens) (UniProt P14416); assay: Dopamine D2 receptor (DRD2) small molecule antagonists, cell-based qHTS assay (AID 1963595; active = well fitted inhibition curve with a large enough effect in the signal ratio in the repeat runs, with a control signal flat; the % refers to the signal ratio; also: potency is read from the fitted curve at half-maximal effect)
Procedure, shortened: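 DRD2-HEK293; 0.1 mM Ro20-1724; cpd 10 min RT; NKH477 200 nM + quinpirole 12 nM, 30 min RT; HTRF cAMP (cAMP-d2/anti-cAMP cryptate), 665/620 nm ratio after 1 h.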

[17] = p53 small molecule agonists, cell-based qHTS assay: qHTS cell viability counter screen (AID 1963581); also: nearly all actives have a fitted effect of over 45% in size
Procedure, shortened: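 qHTS counter screen: 16 h compound exposure at 37 C of p53RE-bla HCT-116 cells (4,000 per well, seeded 5 h prior), cell viability by ATP luminescence.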

[18] = target: Beta-2 adrenergic receptor (Homo sapiens) (UniProt P07550); assay: Adrenergic beta2 receptor (ADRB2) small molecule antagonists, cell-based qHTS assay (AID 1963592); also: series mostly up to about 92 µM; nearly all actives have a fitted effect of over 50% in size
Procedure, shortened: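 Assay format: CHO-ADRB2 cells, 18-20hr seeding at 37C/5% CO2, then compound plus 1nM isoproterenol agonist mix for 0.5hr RT. Homogeneous time-resolved fluorescence cAMP detection after 1hr, expressed as 665/615 nm ratio.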

[19] = target: Beta-2 adrenergic receptor (Homo sapiens) (UniProt P07550); assay: Adrenergic beta2 receptor (ADRB2) small molecule agonists, cell-based qHTS assay (AID 1963593);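 also: CHO cells stably overexpressing human ADRB2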
Procedure, shortened: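 CHO cells stably over-expressing ADRB2 were plated overnight at 37C, then dosed with compounds plus a stimulation mix containing 100uM IBMX and 25uM Ro-20-1724 for 0.5hr at room temperature. cAMP was measured by HTRF competition, 1hr.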

[20] = p53 small molecule agonists, cell-based qHTS assay with human liver microsomes: qHTS cell viability counter screen (AID 1963579); also: nearly all actives have a fitted effect of over 45% in size
Procedure, shortened: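 Seed p53RE-bla cells at 4,000 per well; incubate 5 h at 37 C; add compound, human liver microsomes and NADPH; incubate 16 h at 37 C; add CellTiter-Glo; after 30 min at room temperature, read luminescence.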

Measured: Potency

Beta-2 adrenergic receptor (Homo sapiens), sequence (P07550 whole entry, looked up): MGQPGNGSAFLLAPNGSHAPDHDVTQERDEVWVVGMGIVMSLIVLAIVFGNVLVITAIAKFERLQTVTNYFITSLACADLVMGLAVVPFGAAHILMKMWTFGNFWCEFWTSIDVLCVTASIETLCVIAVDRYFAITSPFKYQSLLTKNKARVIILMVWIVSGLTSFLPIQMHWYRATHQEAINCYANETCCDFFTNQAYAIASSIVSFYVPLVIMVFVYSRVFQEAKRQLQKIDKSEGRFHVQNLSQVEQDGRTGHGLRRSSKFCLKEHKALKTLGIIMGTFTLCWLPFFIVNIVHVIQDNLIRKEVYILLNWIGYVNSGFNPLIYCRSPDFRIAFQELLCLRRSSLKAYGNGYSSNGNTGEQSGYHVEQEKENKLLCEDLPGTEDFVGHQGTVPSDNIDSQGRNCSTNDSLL
D(2) dopamine receptor (Homo sapiens), sequence (P14416 whole entry, looked up): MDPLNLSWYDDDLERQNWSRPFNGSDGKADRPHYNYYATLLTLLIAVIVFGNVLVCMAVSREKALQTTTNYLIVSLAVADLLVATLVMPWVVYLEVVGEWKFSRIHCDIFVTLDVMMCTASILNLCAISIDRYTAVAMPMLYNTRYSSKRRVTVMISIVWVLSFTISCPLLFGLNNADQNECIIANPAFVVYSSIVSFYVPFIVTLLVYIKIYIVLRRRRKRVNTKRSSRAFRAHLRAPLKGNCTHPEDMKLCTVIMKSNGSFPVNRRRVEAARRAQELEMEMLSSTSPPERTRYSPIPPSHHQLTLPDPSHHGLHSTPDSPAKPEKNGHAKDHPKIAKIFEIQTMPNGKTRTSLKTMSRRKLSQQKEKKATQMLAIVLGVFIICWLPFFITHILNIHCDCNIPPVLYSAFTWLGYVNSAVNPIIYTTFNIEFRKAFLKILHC
5-hydroxytryptamine receptor 2A (Homo sapiens), sequence (P28223 whole entry, looked up): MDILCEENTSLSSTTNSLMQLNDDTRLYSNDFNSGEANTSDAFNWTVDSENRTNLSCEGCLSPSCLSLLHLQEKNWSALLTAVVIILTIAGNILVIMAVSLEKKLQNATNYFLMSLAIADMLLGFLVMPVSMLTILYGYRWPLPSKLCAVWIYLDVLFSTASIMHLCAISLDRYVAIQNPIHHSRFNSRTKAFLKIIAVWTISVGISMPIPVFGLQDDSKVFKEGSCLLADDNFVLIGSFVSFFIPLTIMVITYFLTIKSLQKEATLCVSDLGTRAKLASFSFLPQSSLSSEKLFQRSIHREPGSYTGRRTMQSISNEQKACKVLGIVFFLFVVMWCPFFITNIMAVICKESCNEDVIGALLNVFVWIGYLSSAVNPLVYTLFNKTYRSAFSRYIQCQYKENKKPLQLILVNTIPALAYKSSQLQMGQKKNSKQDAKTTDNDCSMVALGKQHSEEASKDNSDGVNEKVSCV
KiSS-1 receptor (Homo sapiens), sequence (Q969F8 whole entry, looked up): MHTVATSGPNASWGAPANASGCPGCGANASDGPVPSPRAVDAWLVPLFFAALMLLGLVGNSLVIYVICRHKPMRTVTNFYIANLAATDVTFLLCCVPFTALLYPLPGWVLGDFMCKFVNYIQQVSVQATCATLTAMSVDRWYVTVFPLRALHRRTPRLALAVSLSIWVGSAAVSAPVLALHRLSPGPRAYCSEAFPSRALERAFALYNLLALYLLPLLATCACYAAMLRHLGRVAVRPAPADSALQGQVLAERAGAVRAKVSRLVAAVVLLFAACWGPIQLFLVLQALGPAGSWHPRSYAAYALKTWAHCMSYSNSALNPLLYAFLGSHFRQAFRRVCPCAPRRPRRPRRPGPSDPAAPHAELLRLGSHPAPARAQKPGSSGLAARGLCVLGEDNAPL
Gonadotropin-releasing hormone receptor (Homo sapiens), sequence (P30968 whole entry, looked up): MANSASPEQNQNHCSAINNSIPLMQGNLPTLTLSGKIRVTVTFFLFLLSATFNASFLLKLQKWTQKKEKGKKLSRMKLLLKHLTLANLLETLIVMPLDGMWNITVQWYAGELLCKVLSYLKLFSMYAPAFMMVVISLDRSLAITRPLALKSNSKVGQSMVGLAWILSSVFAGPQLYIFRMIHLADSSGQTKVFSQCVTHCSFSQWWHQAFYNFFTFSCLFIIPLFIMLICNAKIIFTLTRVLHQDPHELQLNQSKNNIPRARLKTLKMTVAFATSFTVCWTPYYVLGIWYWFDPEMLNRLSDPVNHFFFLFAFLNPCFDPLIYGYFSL
Muscarinic acetylcholine receptor M1 (Homo sapiens), sequence (P11229 whole entry, looked up): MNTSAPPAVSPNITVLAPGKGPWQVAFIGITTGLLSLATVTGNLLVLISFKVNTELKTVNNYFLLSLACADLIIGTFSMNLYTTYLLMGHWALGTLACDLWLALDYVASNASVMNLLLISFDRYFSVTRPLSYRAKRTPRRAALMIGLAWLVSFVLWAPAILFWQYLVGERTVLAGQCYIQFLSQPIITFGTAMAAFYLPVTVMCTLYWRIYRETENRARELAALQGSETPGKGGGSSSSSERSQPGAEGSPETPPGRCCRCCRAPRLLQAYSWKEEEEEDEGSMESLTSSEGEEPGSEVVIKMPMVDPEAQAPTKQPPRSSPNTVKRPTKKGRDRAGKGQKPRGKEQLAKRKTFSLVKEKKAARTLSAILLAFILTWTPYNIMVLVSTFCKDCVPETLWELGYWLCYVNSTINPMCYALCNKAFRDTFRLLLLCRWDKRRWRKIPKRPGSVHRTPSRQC

OC12N=C(c3ccccc3)SC1Cc1cc(Cl)ccc12 (stereo unspecified)
active: [1] 17.2 µM
not listed: [17] | [18] | [19] | [20]
inactive: all other assays above

NS(=O)(=O)c1cc2c(cc1Cl)NC(CSCc1ccccc1)=NS2(=O)=O
not listed: [9] | [16] | [19] | [20]
inactive: all other assays above

CCCCCCCCCCCCOCCOS(=O)(=O)O
active: [2] 38.9 µM
not listed: [9] | [10] | [13] | [14] | [17] | [18] | [20]
inactive: all other assays above

CC/C=C\C/C=C\C/C=C\CCCCCCCC(=O)OC
active: [1] 27.3 µM
not listed: [7] | [8] | [9] | [10] | [13] | [16] | [17] | [20]
inactive: all other assays above

COC(=O)[C@@H](N)Cc1ccc(O)c(O)c1
active: [15] 26.6 µM
not listed: [6] | [9]
inactive: all other assays above

CCCCCCCCCCCC(=O)[O][Sn]([CH2]CCC)([CH2]CCC)[O]C(=O)CCCCCCCCCCC
active: [1] 33.5 µM
not listed: [11] | [18] | [20]
inactive: all other assays above

CSc1ccc2c(c1)C(N1CCN(C)CC1)Cc1ccccc1S2 (stereo unspecified)
active: [11] 0.729 µM | [16] 0.0473 µM
not listed: [6] | [8] | [9] | [13] | [14] | [19]
inactive: all other assays above

O=C(Oc1ccccc1)c1ccc2ccccc2c1O
active: [1] 8.63 µM
not listed: [8] | [14] | [20]
inactive: all other assays above

NNc1nc(-c2ccc(N)cc2)cs1
active: [1] 54.5 µM
not listed: [6] | [15] | [18] | [19]
inactive: all other assays above

NC(=S)NC(N)=S
active: [1] 13.7 µM
not listed: [6] | [7] | [9] | [16]
inactive: all other assays above

CCN(Cc1cccc(S(=O)(=O)O)c1)c1ccc(C(=C2C=CC(=[N+](CC)Cc3cccc(S(=O)(=O)O)c3)C=C2)c2ccccc2S(=O)(=O)[O-])cc1
active: [7] 20.5 µM
not listed: [8] | [13] | [15] | [16] | [17] | [18] | [19] | [20]
inactive: all other assays above

O=C(NCc1ncc(C(F)(F)F)cc1Cl)c1c(Cl)cccc1Cl
not listed: [6] | [13] | [19]
inactive: all other assays above

COc1cc(Nc2c(C#N)cnc3cc(OCCCN4CCN(C)CC4)c(OC)cc23)c(Cl)cc1Cl
not listed: [6] | [8] | [9] | [13] | [17]
inactive: all other assays above

Cc1ccc(N=Nc2c(O)c(C(=O)O)cc3ccccc23)c(S(=O)(=O)O)c1
not listed: [6] | [8] | [13]
inactive: all other assays above

CCc1nn(CCCN2CCN(c3cccc(Cl)c3)CC2)c(=O)n1CCOc1ccccc1
inactive: [1] | [2] | [3] | [4] | [5] | [6] | [7] | [17] | [8] | [15]
